HT1080-NT tox = kills 2HG-producing HT-1080-NT fibrosarcoma cells | HT-1080-NT fibrosarcoma viability, CellTiter-Glo ATP luminescence, 48 h | Potency, µM (top dose mostly 46.1 µM), most hits filed as cytotoxic | AID 686970 | actives 1.6% (n = 360,000);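 note: NT is the 2HG producing partner of a matched IDH1 knockdown line; nearly all actives have a fitted effect of over 55% in size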
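Toxicity toward the 2HG-producing NT line was scored as %Activity, normalised to DMSO and no-cell wells, from CellTiter-Glo luminescence after 48 hours' treatment.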
HT1080 IDH1KD tx = HT-1080 IDH1 knockdown cell toxicity (counter line). HT-1080 IDH1 knockdown viability, ATP luminescence, 48 h. Potency, µM (doses to about 46.1 µM), usual class: cytotoxic. actives 2% (n = 360,000). AID 686971
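Using the IDH1-knockdown HT-1080 line run in the same batch and compound series as the NT line, viability after 48 h at 37 °C was determined by CellTiter-Glo luminescence and expressed as % activity.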
IL1B secr inh = inhibitors of inflammasome signaling (IL-1 beta secretion); THP-1 LPS/ATP IL-1B secretion, AlphaLISA, 16 h; stronger effect = lower value; activity change, % at 57.5 µM; actives 4.7% (n = 360,000); AID 743279; in the data active = activity change below about -50%; inconclusive = mostly about -30% to -49%
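THP-1 cells pretreated 1 hr with compounds (up to 57.5 uM final), then stimulated with LPS (250 ng/mL final) plus ATP (1.25 mM final); secreted IL-1B measured by AlphaLISA after 16 hr, decreased signal indicating inhibition.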
TDP1 cell CPT = DT40-hTDP1 cell growth loss with CPT; chicken DT40 Tdp1-/-;hTDP1 cells + 20 nM CPT, ATP luminescence, 48 h; Potency, µM (doses to about 46.2 µM), hits mostly inhibitors; actives 12% (n = 420,000); AID 686979; note: nearly all actives have a fitted effect of over 55% in size
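Chicken DT40 Tdp1-/- cells complemented with human TDP1, 400 cells/well, exposed to compounds plus 20 nM camptothecin for at least 48 h at 37 C; viability read as ATP content by CellTiter-Glo luminescence.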
ELG1 repair inh = ELG1-dependent DNA repair inhibition. actives 2.3% (n = 330,000). HEK293T ELG1-luciferase reporter, luminescence, 16 h; DNA damage induced by 5-fluorouridine. AID 504467. Potency, µM (titrated, usually from 46.1 µM), usual class: inhibitors; note: nearly all actives have a fitted effect of over 55% in size
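DMSO vehicle served as the neutral condition. Each well held 2,000 cells given 5-fluorouridine plus compound; after 16 hr at 37 °C/5% CO2, ONE-Glo was added and luciferase measured 30 min later.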
DT40 TDP1 no CPT = qHTS for Inhibitors of human tyrosyl-DNA phosphodiesterase 1 (TDP1): qHTS in cells in absence of CPT; AID 686978, 2013; Potency, µM (top dose mostly 46.2 µM), hits mostly inhibitors; actives 15% (n = 420,000); DT40 Tdp1-/- hTDP1 cells, no CPT, ATP luminescence, 48 h; note: nearly all actives have a fitted effect of over 55% in size
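Chicken DT40 Tdp1-/- cells stably complemented with human TDP1 were seeded at 400 cells/well with DMSO in place of 20 nM camptothecin. After compound pinning, cells grew at least 48 hr at 37 °C; viability read by CellTiter-Glo luminescence.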
Large screens that a line does not name were inactive; ! = not confirmed by another sample. Compounds with a hit are over-represented: about 19% of the library has one in this group of screens. Unless noted, calls come from the whole dose curve; as a rule, active = well fitted curve in the direction sought with a large enough effect; inconclusive = small, poorly fitted or top-dose-only effect, or another doubt; inactive = no such curve, though single readings can be large; an effect the other way counts as inactive or inconclusive.

Cc1cccc(N2C(=O)NC(=O)/C(=C\C=C\c3ccco3)C2=O)c1	HT1080-NT tox inconclusive, HT1080 IDH1KD tx inconclusive, IL1B secr inh -95.6, TDP1 cell CPT 2.91µM, ELG1 repair inh inconclusive, DT40 TDP1 no CPT 8.2µM
C=CCN(CC=C)Cc1c[nH]c2ccccc12	TDP1 cell CPT 11.6µM, DT40 TDP1 no CPT inconclusive
COc1ccc(CCN)cc1	none (no result: HT1080-NT tox, HT1080 IDH1KD tx, IL1B secr inh, ELG1 repair inh)
COC(=O)C1=C(c2ccc(S(C)(=O)=O)cc2)C[C@@H]2CC[C@H]1N2C(=O)NCc1ccccc1	none (no result: ELG1 repair inh)
O=C1NC(=O)N(c2ccccc2)C(=O)/C1=C/C=C/c1ccco1	HT1080-NT tox 18.4µM, HT1080 IDH1KD tx inconclusive, IL1B secr inh -100.0, TDP1 cell CPT 4.61µM, DT40 TDP1 no CPT 4.61µM
CN(C)c1ccc(/C=C/C=C2/C(=O)NC(=O)N(c3ccccc3)C2=O)cc1	HT1080-NT tox 4.61µM, HT1080 IDH1KD tx 6.51µM, IL1B secr inh -106.7, TDP1 cell CPT 2.91µM, ELG1 repair inh inconclusive, DT40 TDP1 no CPT 4.11µM
CCCCCCn1c(O)c(C=NCCN2CCOCC2)c(=O)[nH]c1=O	none
COC(=O)C1=C(c2ccc(OCc3ccccc3)cc2)C[C@@H]2CC[C@H]1N2C(=O)NCc1ccc(OC)cc1	TDP1 cell CPT 7.3µM, DT40 TDP1 no CPT 6.5µM (no result: ELG1 repair inh)
COC(=O)C1=C(c2cccc(OCc3ccccc3)c2)C[C@@H]2CC[C@H]1N2C(=O)NCc1ccc(OC)c(OC)c1	TDP1 cell CPT 16µM, ELG1 repair inh inconclusive, DT40 TDP1 no CPT 15µM
Cc1ccc(OCCn2cccc2/C=C2/C(=O)NC(=O)N(Cc3ccco3)C2=O)cc1	ELG1 repair inh inconclusive
N#CC12CNCC1CN=N2 (configuration not stated)	none
CC(C)OCCCNC(=O)c1c(N)n(Cc2cccs2)c2nc3ccccc3nc12	HT1080-NT tox 18.4µM, HT1080 IDH1KD tx inconclusive, IL1B secr inh -63.0, TDP1 cell CPT inconclusive, ELG1 repair inh 16.4µM, DT40 TDP1 no CPT 18.4µM
COC(=O)C1=C(c2cccc(OCc3ccccc3)c2)C[C@@H]2CC[C@H]1N2C(=O)NCc1ccccc1	TDP1 cell CPT inconclusive, DT40 TDP1 no CPT inconclusive
CCOC(=O)c1c(N)n(CCCOC(=O)c2ccco2)c2nc3ccccc3nc12	HT1080-NT tox 23.1µM, HT1080 IDH1KD tx 18.4µM, TDP1 cell CPT 11.6µM, ELG1 repair inh inconclusive, DT40 TDP1 no CPT 13µM
CC(=O)CC1CCCCN1 (configuration not stated)	none (no result: HT1080-NT tox, HT1080 IDH1KD tx, IL1B secr inh, ELG1 repair inh)
N#Cc1ccc(CN2CCC3(CC2)CCN(C(=O)Oc2ccccc2)CC3)cc1	none (no result: HT1080-NT tox, HT1080 IDH1KD tx, IL1B secr inh, ELG1 repair inh)
Cc1cccc(N2C(=O)CC(=O)NC2=O)c1	none
Fc1ccc(N2Cc3ccccc3-n3nncc3C2)cc1	TDP1 cell CPT inconclusive, DT40 TDP1 no CPT inconclusive (no result: ELG1 repair inh)
CC(C)CCn1c(N)c(C(=O)NCc2cccs2)c2nc3ccccc3nc21	IL1B secr inh inconclusive, TDP1 cell CPT inconclusive, ELG1 repair inh 6.51µM, DT40 TDP1 no CPT inconclusive
Cc1cc(-c2nc3ncccc3o2)ccc1NC(=O)c1ccccc1Br	DT40 TDP1 no CPT inconclusive (no result: HT1080-NT tox, HT1080 IDH1KD tx, IL1B secr inh, ELG1 repair inh)
Cc1ccc(NC(=O)c2cc(S(=O)(=O)N3CCOCC3)c(Cl)cc2Cl)cc1	TDP1 cell CPT inconclusive, DT40 TDP1 no CPT 18.4µM (no result: HT1080-NT tox, HT1080 IDH1KD tx, IL1B secr inh, ELG1 repair inh)
O=C(OCc1ccccc1)N1CCC2CC1c1cc(N3Cc4ccccc4-n4nncc4C3)ccc12 (configuration not stated)	TDP1 cell CPT 7.3µM, DT40 TDP1 no CPT 5.8µM (no result: ELG1 repair inh)
COC(=O)C1=C(c2cccc(OCc3ccccc3)c2)C[C@@H]2CC[C@H]1N2C(=O)NCc1cccc(C(F)(F)F)c1	IL1B secr inh inconclusive, TDP1 cell CPT 21µM, ELG1 repair inh inconclusive, DT40 TDP1 no CPT 16µM
CC(=O)OC1N=C(c2ccccc2Cl)c2cc(Br)ccc2N(C)C1=O (configuration not stated)	DT40 TDP1 no CPT inconclusive
COc1ccc(C(=O)Cn2c(NCCO)nc3ccccc32)cc1	TDP1 cell CPT 16.4µM, DT40 TDP1 no CPT inconclusive
Cc1cc(C)cc(NC(=S)NC2CC3CCC(C2)N3Cc2ccco2)c1 (configuration not stated)	TDP1 cell CPT inconclusive, DT40 TDP1 no CPT 16µM
Cc1cccc(N2C(=O)NC(=O)/C(=C/c3ccc([N+](=O)[O-])o3)C2=O)c1	TDP1 cell CPT inconclusive, DT40 TDP1 no CPT inconclusive
CCN(CC)c1ccc(C=C2C(=O)NC(=S)NC2=O)cc1	HT1080-NT tox inconclusive, HT1080 IDH1KD tx inconclusive, IL1B secr inh -97.3, TDP1 cell CPT inconclusive, DT40 TDP1 no CPT 14.6µM
CCCCCn1c(NC(=O)c2ccco2)c(C(=O)OCC)c2nc3ccccc3nc21	HT1080-NT tox 9.2µM, HT1080 IDH1KD tx 11.6µM, IL1B secr inh -100.7, TDP1 cell CPT 20.6µM, DT40 TDP1 no CPT 16.4µM
COC(=O)C1=C(c2cccc(OCc3ccccc3)c2)C[C@@H]2CC[C@H]1N2C(=O)NCc1cc(C)oc1C(F)(F)F	TDP1 cell CPT 23µM, DT40 TDP1 no CPT inconclusive
Cc1ccc(N2C(=O)NC(=O)/C(=C\C=C\c3ccco3)C2=O)cc1C	IL1B secr inh -105.1, TDP1 cell CPT 2.59µM, ELG1 repair inh inconclusive, DT40 TDP1 no CPT 5.17µM
CCOC(=O)c1c(C)n(CCOC)c2ccc(O)cc12	TDP1 cell CPT inconclusive, DT40 TDP1 no CPT inconclusive
CN(C)Cc1c[nH]c2ccccc12	TDP1 cell CPT 11.6µM, DT40 TDP1 no CPT 13µM!
